# Results as given in the supplement of paper PMC11001985.
# Values without a mark were called inactive.
# Compound: C#CCNC(=O)CCSSCCC(=O)NCCc1ccc(C=O)c(C=O)c1
# Test: lysine labeling ratio R10:1 (500 µM / 50 µM probe), SILAC-ABPP in living cells; higher = lower intrinsic lysine reactivity toward the probe, active = 2 or less
# Settings: HeLa; probe concentrations 500 vs 50 µM
# Method in brief: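 With forward and reverse label swaps, light and heavy SILAC HeLa cells, alive and in PBS at room temperature, were exposed to either 500 µM or 50 µM of an alkyne-tagged lysine probe bearing a disulfide link. After mixing, lysates were clicked to biotin-azide, cut with trypsin, pulled down on neutravidin, freed with DTT, alkylated and analysed on a TIMS-TOF Pro by LC-MS/MS. The per-lysine value R is the median over forward and reverse replicates of the filtered median high-probe/low-probe MS1 peptide ratio. It is capped at 20.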
# Chain of UniProt Q15149 (Q15149 whole entry): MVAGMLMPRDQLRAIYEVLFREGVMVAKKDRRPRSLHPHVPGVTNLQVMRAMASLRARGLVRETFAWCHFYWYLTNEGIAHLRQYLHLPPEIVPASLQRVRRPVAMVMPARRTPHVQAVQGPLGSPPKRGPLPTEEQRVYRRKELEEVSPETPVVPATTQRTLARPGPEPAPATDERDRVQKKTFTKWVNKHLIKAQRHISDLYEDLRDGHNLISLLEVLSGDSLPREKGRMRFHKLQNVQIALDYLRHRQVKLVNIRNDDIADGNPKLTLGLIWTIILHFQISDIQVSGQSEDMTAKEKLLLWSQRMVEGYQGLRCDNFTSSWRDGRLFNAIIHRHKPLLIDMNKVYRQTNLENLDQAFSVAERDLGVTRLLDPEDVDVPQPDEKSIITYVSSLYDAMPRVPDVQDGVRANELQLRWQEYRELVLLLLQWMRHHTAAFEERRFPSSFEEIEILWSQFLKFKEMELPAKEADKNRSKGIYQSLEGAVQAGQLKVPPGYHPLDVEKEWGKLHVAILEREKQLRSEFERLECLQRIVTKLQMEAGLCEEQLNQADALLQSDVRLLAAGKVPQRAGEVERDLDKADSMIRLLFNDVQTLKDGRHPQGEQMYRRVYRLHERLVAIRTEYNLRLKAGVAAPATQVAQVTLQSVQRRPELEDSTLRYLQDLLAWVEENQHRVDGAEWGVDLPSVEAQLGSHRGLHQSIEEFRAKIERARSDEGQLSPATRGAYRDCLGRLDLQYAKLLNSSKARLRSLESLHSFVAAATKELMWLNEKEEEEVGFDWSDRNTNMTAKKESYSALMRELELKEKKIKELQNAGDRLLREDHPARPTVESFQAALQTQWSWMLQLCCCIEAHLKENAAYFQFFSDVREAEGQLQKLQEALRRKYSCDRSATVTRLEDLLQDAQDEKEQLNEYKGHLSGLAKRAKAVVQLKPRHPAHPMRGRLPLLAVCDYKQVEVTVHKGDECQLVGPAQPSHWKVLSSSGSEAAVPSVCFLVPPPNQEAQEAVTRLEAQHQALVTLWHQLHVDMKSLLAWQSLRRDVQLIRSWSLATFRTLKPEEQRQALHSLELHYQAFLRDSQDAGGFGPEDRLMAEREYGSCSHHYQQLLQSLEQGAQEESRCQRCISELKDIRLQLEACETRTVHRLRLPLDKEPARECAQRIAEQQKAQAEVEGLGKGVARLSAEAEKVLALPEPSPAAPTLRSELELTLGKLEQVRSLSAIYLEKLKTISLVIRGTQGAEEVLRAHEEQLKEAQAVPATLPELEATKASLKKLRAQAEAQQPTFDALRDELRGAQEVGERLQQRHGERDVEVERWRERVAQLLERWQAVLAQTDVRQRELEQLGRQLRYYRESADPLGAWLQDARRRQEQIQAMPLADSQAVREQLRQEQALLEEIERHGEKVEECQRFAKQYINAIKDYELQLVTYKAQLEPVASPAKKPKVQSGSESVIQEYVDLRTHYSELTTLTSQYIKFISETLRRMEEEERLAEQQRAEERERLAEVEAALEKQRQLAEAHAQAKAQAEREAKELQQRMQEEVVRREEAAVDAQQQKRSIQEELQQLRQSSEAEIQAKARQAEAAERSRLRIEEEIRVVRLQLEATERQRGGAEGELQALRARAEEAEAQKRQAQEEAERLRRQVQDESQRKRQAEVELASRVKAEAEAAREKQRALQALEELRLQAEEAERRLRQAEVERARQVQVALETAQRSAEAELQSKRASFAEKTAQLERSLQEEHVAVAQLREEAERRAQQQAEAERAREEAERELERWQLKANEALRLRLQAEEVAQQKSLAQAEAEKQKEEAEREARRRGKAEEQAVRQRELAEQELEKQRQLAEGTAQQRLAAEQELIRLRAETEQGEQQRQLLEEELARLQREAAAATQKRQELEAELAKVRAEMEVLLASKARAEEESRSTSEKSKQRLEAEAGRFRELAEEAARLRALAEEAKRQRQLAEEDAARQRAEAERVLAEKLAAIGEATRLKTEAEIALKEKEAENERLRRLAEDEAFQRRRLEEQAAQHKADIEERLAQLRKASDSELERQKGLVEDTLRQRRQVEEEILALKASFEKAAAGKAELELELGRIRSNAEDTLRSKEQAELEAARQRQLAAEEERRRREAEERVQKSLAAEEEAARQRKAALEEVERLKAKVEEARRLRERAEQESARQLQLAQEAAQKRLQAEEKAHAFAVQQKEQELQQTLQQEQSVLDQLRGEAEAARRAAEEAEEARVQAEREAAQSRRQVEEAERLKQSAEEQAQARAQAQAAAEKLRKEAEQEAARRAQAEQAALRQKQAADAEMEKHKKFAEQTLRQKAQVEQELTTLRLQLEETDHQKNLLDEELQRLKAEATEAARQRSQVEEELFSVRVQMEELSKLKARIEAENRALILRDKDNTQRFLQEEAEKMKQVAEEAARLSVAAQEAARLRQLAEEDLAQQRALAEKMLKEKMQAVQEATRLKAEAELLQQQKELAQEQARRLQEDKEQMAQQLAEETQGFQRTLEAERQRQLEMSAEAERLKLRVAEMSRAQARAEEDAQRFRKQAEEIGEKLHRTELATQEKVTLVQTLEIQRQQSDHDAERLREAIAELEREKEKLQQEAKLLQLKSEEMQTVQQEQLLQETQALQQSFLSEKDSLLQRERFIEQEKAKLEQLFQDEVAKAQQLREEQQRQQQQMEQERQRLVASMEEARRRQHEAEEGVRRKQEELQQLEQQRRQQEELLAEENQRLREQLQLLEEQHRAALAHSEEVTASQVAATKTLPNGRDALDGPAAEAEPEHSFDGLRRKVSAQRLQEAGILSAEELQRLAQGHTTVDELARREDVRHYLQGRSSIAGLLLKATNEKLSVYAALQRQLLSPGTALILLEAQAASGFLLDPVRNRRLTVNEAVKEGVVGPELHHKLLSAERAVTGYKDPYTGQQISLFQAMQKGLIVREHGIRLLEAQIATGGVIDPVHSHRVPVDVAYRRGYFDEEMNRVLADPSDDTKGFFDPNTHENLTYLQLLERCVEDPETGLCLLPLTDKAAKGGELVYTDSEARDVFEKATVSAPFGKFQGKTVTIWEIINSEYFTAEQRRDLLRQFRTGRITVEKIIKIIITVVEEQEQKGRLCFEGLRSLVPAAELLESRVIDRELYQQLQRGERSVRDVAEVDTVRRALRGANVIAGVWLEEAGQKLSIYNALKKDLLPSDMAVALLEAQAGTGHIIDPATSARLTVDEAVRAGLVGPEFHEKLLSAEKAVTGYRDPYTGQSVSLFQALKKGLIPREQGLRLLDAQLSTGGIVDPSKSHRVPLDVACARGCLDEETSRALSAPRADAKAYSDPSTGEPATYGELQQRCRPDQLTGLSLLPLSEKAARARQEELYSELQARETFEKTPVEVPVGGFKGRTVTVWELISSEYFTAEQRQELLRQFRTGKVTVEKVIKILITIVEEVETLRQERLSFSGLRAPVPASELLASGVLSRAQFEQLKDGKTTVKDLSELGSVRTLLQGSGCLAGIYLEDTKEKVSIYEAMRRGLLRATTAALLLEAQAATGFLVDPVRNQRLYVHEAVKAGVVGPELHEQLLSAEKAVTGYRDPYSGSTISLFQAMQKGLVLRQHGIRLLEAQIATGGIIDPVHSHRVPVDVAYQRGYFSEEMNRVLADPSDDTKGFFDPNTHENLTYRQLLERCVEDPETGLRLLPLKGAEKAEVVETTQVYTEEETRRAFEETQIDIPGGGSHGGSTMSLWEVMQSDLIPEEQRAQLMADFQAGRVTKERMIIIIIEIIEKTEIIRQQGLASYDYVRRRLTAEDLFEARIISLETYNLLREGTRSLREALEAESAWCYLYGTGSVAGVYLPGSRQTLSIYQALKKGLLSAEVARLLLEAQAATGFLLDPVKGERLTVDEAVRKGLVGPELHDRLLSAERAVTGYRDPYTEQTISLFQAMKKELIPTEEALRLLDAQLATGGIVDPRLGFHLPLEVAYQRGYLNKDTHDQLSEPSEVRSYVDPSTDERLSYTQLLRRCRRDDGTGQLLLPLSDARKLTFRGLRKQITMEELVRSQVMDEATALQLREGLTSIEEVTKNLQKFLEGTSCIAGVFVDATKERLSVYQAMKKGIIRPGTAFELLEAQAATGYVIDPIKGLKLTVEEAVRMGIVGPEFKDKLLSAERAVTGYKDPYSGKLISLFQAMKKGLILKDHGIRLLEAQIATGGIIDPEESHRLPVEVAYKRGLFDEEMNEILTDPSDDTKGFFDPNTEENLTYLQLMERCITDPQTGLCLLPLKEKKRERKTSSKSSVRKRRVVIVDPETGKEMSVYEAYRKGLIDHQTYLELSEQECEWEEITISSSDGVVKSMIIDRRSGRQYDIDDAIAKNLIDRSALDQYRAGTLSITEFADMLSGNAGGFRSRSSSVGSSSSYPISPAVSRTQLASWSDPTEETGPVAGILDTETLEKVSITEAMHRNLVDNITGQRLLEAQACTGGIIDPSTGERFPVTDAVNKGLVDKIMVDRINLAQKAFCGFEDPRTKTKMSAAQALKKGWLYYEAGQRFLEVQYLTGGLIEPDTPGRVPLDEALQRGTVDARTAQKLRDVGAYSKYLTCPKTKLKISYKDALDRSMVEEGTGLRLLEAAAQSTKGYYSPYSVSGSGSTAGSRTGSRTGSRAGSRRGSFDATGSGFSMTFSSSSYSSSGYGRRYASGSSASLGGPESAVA
# Chain of UniProt Q14254 (Q14254 whole entry): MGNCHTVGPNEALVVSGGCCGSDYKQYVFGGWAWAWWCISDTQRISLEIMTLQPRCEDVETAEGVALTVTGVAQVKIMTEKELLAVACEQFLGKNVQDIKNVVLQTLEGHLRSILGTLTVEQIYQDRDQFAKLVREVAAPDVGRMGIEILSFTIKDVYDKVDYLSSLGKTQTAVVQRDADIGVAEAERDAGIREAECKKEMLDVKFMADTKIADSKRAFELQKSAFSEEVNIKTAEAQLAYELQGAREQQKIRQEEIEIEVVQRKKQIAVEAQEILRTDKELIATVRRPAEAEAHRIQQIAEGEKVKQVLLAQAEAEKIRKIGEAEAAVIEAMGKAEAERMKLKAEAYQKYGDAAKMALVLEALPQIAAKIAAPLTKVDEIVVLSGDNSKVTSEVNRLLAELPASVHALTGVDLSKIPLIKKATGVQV
row,Target,lysine labeling ratio R10:1
1,CD109 (lysine site: K127) (UniProt Q6YHK3),12
2,ADAM9 (lysine site: K368) (UniProt Q13443),3.66
3,HSPA9 (lysine site: K300) (UniProt P38646),2.25
4,NUCB2 (lysine site: K84) (UniProt P80303),1.63 (active)
5,TLN1 (lysine site: K2361) (UniProt Q9Y490),5.09
6,PPIA (lysine site: K49) (UniProt P62937),3.03
7,JTB (lysine site: K94) (UniProt O76095),5.2
8,CAPZB (lysine site: K223) (UniProt P47756),2.76
9,UniProt P62491 (lysine site: K179),2.31
10,RBMX (lysine site: K217) (UniProt P38159),8.01
11,PPIC (lysine site: K49) (UniProt P45877),1.58 (active)
12,UniProt P78333 (lysine site: K385),2.8
13,ATAD3B (lysine site: K214) (UniProt Q5T9A4),2.61
14,UniProt Q15149 (lysine site: K4173),1.95 (active)
15,ITGA6 (lysine site: K586) (UniProt P23229),12.8
16,SPTAN1 (lysine site: K719) (UniProt Q13813),3.93
17,HNRNPL (lysine site: K493) (UniProt P14866),1.94 (active)
18,GOT2 (lysine site: K73) (UniProt P00505),3.72
19,SEMA3C (lysine site: K431) (UniProt Q99985),2.67
20,UniProt P46781 (lysine site: K155),2.28

row,Target,lysine labeling ratio R10:1
1,LMO7 (lysine site: K794) (UniProt Q8WWI1),2.02
2,UniProt Q12884 (lysine site: K334),3.23
3,SUB1 (lysine site: K39) (UniProt P53999),1.42 (active)
4,TKT (lysine site: K314) (UniProt P29401),5.08
5,ANXA3 (lysine site: K184) (UniProt P12429),1.13 (active)
6,UniProt P62249 (lysine site: K73),3.59
7,P4HB (lysine site: K114) (UniProt P07237),6.39
8,CCDC124 (lysine site: K94) (UniProt Q96CT7),4.68
9,RPL14 (lysine site: K85) (UniProt P50914),1.23 (active)
10,GALNT2 (lysine site: K509) (UniProt Q10471),3.5
11,FOLR1 (lysine site: K62) (UniProt P15328),5.42
12,IGF1R (lysine site: K474) (UniProt P08069),3.24
13,PPIB (lysine site: K116) (UniProt P23284),6.61
14,PTGFRN (lysine site: K576) (UniProt Q9P2B2),2.67
15,UniProt Q15149 (lysine site: K2255),4.45
16,YBX1 (lysine site: K264) (UniProt P67809),4.18
17,DNAJB1 (lysine site: K21) (UniProt P25685),1 (active)
18,TMEM97 (lysine site: K130) (UniProt Q5BJF2),3.33
19,UniProt Q32P28 (lysine site: K662),5.32
20,FLOT2 (lysine site: K132) (UniProt Q14254),2.82
